# Results reported in PubChem BioAssay (NCATS).
# Inconclusive results are not listed. Calls of active or inactive are those of the source. Calls come from the whole dose curve; as a rule, active = well fitted inhibition curve with a large enough effect; inconclusive = small, poorly fitted or top-dose-only effect; inactive = no such curve, though single readings can be large or run the other way.
# Assay: qHTS Screen of the MIPE 4.0 Collection Against Ewings Sarcoma (EW8) (AID 1259255); note: nearly all actives have a fitted effect of over 35% in size;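 for viability: 100% = DMSO-treated cells and 0% = medium-only wells without cells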
# Conditions: EW8 Ewing sarcoma viability, CellTiter-Glo, 48 h; series mostly up to 45.8 µM; viability: at the top concentration
# Outline: (§1)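 Cells plated in serum-containing RPMI (5% FBS) and treated with compound dilutions for 48 h. Readout luminescent viability; normalization relied on vehicle (no inhibition) and media-only columns (full inhibition).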
# Potency is the fitted concentration of half-maximal effect.
SMILES,viability,Potency
CC(C)C(=O)Oc1ccc(CO)cc1[C@H](CCN(C(C)C)C(C)C)c1ccccc1,96.9% (inactive),–
CN(C)c1cc(NC(=O)CNC(C)(C)C)c(O)c2c1C[C@@H]1C[C@H]3[C@H](N(C)C)C(=O)C(C(N)=O)=C(O)[C@@]3(O)C(=O)C1=C2O,111% (inactive),–
C[N+](C)(C)CC(=O)O,122% (inactive),–
COc1ccc(C2Sc3ccccc3N(CCN(C)C)C(=O)C2OC(C)=O)cc1 (stereo not drawn),120% (inactive),–
Clc1ccc(C(c2ccc(Cl)cc2)n2cc[n+](CC(OCc3ccc(Cl)cc3Cl)c3ccc(Cl)cc3Cl)c2)cc1 (stereo not drawn),–,23.5 µM (active)
CC=CC[C@@H](C)C(=O)[C@H]1C(=O)N[C@@H](C(C)C)C(=O)N(C)CC(=O)N(C)[C@@H](CC(C)C)C(=O)N[C@@H](C(C)C)C(=O)N(C)[C@@H](CC(C)C)C(=O)N[C@@H](C)C(=O)N[C@H](C)C(=O)N(C)[C@@H](CC(C)C)C(=O)N(C)[C@@H](CC(C)C)C(=O)N(C)[C@@H](C(C)C)C(=O)N1C,102% (inactive),–
CCn1cc(C(=O)O)c(=O)c2ccc(C)nc21,112% (inactive),–
O=C(CCc1ccc(O)cc1)c1c(O)cc(O)cc1O[C@@H]1O[C@H](CO)[C@H](O)[C@H](O)[C@H]1O,98.9% (inactive),–
Cc1ccc(C(=O)Nc2cccc(C(F)(F)F)c2)cc1Nc1nc(-c2cccnc2)nc2c1cnn2C,–,13.2 µM (active)
Nc1nc(F)nc2c1ncn2[C@@H]1O[C@H](COP(=O)(O)O)[C@@H](O)[C@H]1O,–,14.8 µM (active)
Cc1nc(N)sc1-c1ccnc(Nc2ccc(N3CCOCC3)cc2)n1,–,0.833 µM (active)
CC1(C)CCC2=C(O1)c1ccccc1C(=O)C2=O,–,23.5 µM (active)
O=C(O)C=Cc1ccc(O)c(O)c1,–,23.5 µM (active)
CO[C@H]1C(=O)[C@]2(C)[C@@H](OC)C[C@H]3OC[C@@]3(OC(C)=O)[C@H]2[C@H](OC(=O)c2ccccc2)[C@]2(O)C[C@H](OC(=O)[C@H](O)[C@@H](NC(=O)OC(C)(C)C)c3ccccc3)C(C)=C1C2(C)C,5.22% (inactive),–
C[C@@H]1CCN(C(=O)CC#N)C[C@H]1N(C)c1ncnc2[nH]ccc12,120% (inactive),–
CCCCCN(C)CCC(O)(P(=O)(O)O)P(=O)(O)O,127% (inactive),–
CCOC1OC(=O)C[C@H]1NC(=O)[C@@H]1CCCN1C(=O)[C@@H](NC(=O)c1ccc(N)c(Cl)c1)C(C)(C)C (stereo partly drawn),110% (inactive),–
CC(=Cc1ccccc1)C=C1SC(=S)N(CC(=O)O)C1=O,122% (inactive),–
C=C1C(=O)[C@@]23C(CC[C@@H]1[C@H]2O)[C@@]12CO[C@]3(O)[C@@H](O)[C@@H]1C(C)(C)CC[C@@H]2O (stereo partly drawn),–,4.18 µM (active)
O=c1cc(-c2ccc(O)cc2)oc2cc(O)cc(O)c12,–,23.5 µM (active)
Nc1ncnc2c1ncn2[C@@H]1O[C@@H](CO)[C@H](O)[C@H]1O,118% (inactive),–
NS(=O)(=O)c1cccc2c1C(=O)c1cccc(O)c1C2=O,–,11.8 µM (active)
CC[C@@]1(O)C[C@H](O[C@H]2C[C@H](N(C)C)[C@H](O[C@H]3C[C@H](O)[C@H](O[C@H]4CCC(=O)[C@H](C)O4)[C@H](C)O3)[C@H](C)O2)c2c(cc3c(c2O)C(=O)c2c(O)cccc2C3=O)[C@@H]1C(=O)OC,–,0.296 µM (active)

# Assay: qHTS Screen of the MIPE 4.0 Collection Against Ewings Sarcoma (TC32) (AID 1259256); note: nearly all actives have a fitted effect of over 45% in size;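 for viability (percent of control): 100% = DMSO-treated cells and 0% = medium-only wells without cells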
# Conditions: TC32 Ewing sarcoma viability, CellTiter-Glo, 48 h; series mostly up to 45.8 µM; viability (percent of control): at the top concentration
# Outline: as §1
SMILES,viability (percent of control),Potency
CN(C)c1cc(NC(=O)CNC(C)(C)C)c(O)c2c1C[C@@H]1C[C@H]3[C@H](N(C)C)C(=O)C(C(N)=O)=C(O)[C@@]3(O)C(=O)C1=C2O,121% (inactive),–
C[N+](C)(C)CC(=O)O,129% (inactive),–
COc1ccc(C2Sc3ccccc3N(CCN(C)C)C(=O)C2OC(C)=O)cc1 (stereo not drawn),118% (inactive),–
Clc1ccc(C(c2ccc(Cl)cc2)n2cc[n+](CC(OCc3ccc(Cl)cc3Cl)c3ccc(Cl)cc3Cl)c2)cc1 (stereo not drawn),–,20.9 µM (active)
CC=CC[C@@H](C)C(=O)[C@H]1C(=O)N[C@@H](C(C)C)C(=O)N(C)CC(=O)N(C)[C@@H](CC(C)C)C(=O)N[C@@H](C(C)C)C(=O)N(C)[C@@H](CC(C)C)C(=O)N[C@@H](C)C(=O)N[C@H](C)C(=O)N(C)[C@@H](CC(C)C)C(=O)N(C)[C@@H](CC(C)C)C(=O)N(C)[C@@H](C(C)C)C(=O)N1C,–,18.7 µM (active)
CCn1cc(C(=O)O)c(=O)c2ccc(C)nc21,120% (inactive),–
O=C(CCc1ccc(O)cc1)c1c(O)cc(O)cc1O[C@@H]1O[C@H](CO)[C@H](O)[C@H](O)[C@H]1O,121% (inactive),–
Cc1ccc(C(=O)Nc2cccc(C(F)(F)F)c2)cc1Nc1nc(-c2cccnc2)nc2c1cnn2C,–,13.2 µM (active)
Nc1nc(F)nc2c1ncn2[C@@H]1O[C@H](COP(=O)(O)O)[C@@H](O)[C@H]1O,–,16.6 µM (active)
Cc1nc(N)sc1-c1ccnc(Nc2ccc(N3CCOCC3)cc2)n1,–,16.6 µM (active)
O=C(O)C=Cc1ccc(O)c(O)c1,–,20.9 µM (active)
CO[C@H]1C(=O)[C@]2(C)[C@@H](OC)C[C@H]3OC[C@@]3(OC(C)=O)[C@H]2[C@H](OC(=O)c2ccccc2)[C@]2(O)C[C@H](OC(=O)[C@H](O)[C@@H](NC(=O)OC(C)(C)C)c3ccccc3)C(C)=C1C2(C)C,103% (inactive),–
C[C@@H]1CCN(C(=O)CC#N)C[C@H]1N(C)c1ncnc2[nH]ccc12,121% (inactive),–
CCCCCN(C)CCC(O)(P(=O)(O)O)P(=O)(O)O,134% (inactive),–
CCOC1OC(=O)C[C@H]1NC(=O)[C@@H]1CCCN1C(=O)[C@@H](NC(=O)c1ccc(N)c(Cl)c1)C(C)(C)C (stereo partly drawn),113% (inactive),–
CC(=Cc1ccccc1)C=C1SC(=S)N(CC(=O)O)C1=O,126% (inactive),–
C=C1C(=O)[C@@]23C(CC[C@@H]1[C@H]2O)[C@@]12CO[C@]3(O)[C@@H](O)[C@@H]1C(C)(C)CC[C@@H]2O (stereo partly drawn),–,5.26 µM (active)
Nc1ncnc2c1ncn2[C@@H]1O[C@@H](CO)[C@H](O)[C@H]1O,112% (inactive),–
NS(=O)(=O)c1cccc2c1C(=O)c1cccc(O)c1C2=O,–,1.87 µM (active)
CC[C@@]1(O)C[C@H](O[C@H]2C[C@H](N(C)C)[C@H](O[C@H]3C[C@H](O)[C@H](O[C@H]4CCC(=O)[C@H](C)O4)[C@H](C)O3)[C@H](C)O2)c2c(cc3c(c2O)C(=O)c2c(O)cccc2C3=O)[C@@H]1C(=O)OC,13.4% (inactive),–
